Compound activity (PubChem BioAssay)
HCV inh = HCV inhibition | hit rate 3.4% among 340,000 | Huh7.5.1 HCVcc-Cre infection, luciferase reporter, 44 h | Potency, µM (titrated, usually from 41.8 µM), for the others: top-dose activity change, negative = inhibition, actives largely listed as inhibitors | AID 651820; further: potency means the concentration at half of the fitted maximal effect
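A cell-based infection assay in which seeded cells (1,000 per well) receive test compound after 4 h, are inoculated with HCVcc-Cre at approximately 0.5 moi, and are incubated 44 h before luminescence detection.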
Giardia FBPA inh = Giardia lamblia aldolase inhibition | Potency, µM (titrated, usually from 59.6 µM), for the others: at the top dose activity, negative = inhibition, most hits filed as inhibitors | A8B2U2 | AID 2451 | hit rate 0.71% among 290,000 | purified Giardia FBPA; further: potency means the concentration at half of the fitted maximal effect; nearly all actives have a fitted effect of over 55% in size
Target sequence (A8B2U2 whole entry, looked up): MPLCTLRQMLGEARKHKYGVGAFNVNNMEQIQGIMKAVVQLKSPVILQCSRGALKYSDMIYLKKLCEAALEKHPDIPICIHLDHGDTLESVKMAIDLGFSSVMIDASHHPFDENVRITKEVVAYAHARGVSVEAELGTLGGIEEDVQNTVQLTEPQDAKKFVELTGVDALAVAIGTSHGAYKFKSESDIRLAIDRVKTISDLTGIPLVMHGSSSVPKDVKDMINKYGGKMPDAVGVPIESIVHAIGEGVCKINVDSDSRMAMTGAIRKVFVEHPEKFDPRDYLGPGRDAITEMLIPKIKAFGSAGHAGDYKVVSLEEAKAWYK
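Giardia FBPA (40 nM reagent) was preincubated 10 min at RT with compound (up to 57.5 uM final), then substrate plus GAPDH/TPI/NAD/arsenate coupling system with diaphorase/resazurin was added; resorufin fluorescence (525/598 nm) was read after 20 min.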
Vaccinia mCherry = vaccinia inhibition (mCherry reporter); Potency, µM (series often up to 36.5 µM), for the others: at the highest dose activity change, negative = inhibition, actives largely listed as inhibitors; hit rate 0.63% among 310,000; Vaccinia virus mCherry reporter infection, fluorescence; calls by dose curve; tested in A549 cells; further: potency means the concentration at half of the fitted maximal effect; nearly all actives have a fitted effect of over 35% in size
Vaccinia Venus = inhibitors of vaccinia virus (Venus reporter); hit rate 0.46% among 330,000; Vaccinia virus Venus reporter expression, fluorescence; Potency, µM (titrated, usually from 36.5 µM), for inactives: at the highest dose activity change, negative = inhibition, actives largely listed as inhibitors; AID 720580; calls by dose curve; tested in A549 cells; further: potency means the concentration at half of the fitted maximal effect; nearly all actives have a fitted effect of over 30% in size
HCMV antiviral = blocks human cytomegalovirus replication; HFF cells, HCMV-luciferase reporter, 72 h; active compounds read low; activity change, negative = inhibition, % at 57.5 µM; hit rate 4.5% among 410,000; AID 1259415; in the data active means activity change below about -60%; inconclusive means no clear call, values can overlap the other calls; inactive means above about -39%
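Compounds were evaluated in HFFs infected with an HCMV luciferase reporter virus (MOI 1 PFU/cell). Luciferase in lysates collected 72 h post infection served as the replication measure.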
FMDV inh = antivirals against foot and mouth disease virus; Potency, µM (highest dose often 57.9 µM), for inactives: top-dose activity change, negative = inhibition, actives largely listed as inhibitors; hit rate 1.2% among 410,000; FMDV antiviral cell-based qHTS; calls by dose curve; tested in HEK293T cells; further: read-out not given here; potency means the concentration at half of the fitted maximal effect; nearly all actives have a fitted effect of over 45% in size
Active calls of the source: *; i = inactive; ? = inconclusive; / = no result given; [ ] = remark or other dose. Hits are enriched below; roughly 7.5% of the tested compounds scored in any of these assays. Unless noted, the call rests on the fitted dose curve; in most records, active means well fitted curve in the direction sought with a large enough effect; inconclusive means small, poorly fitted or top-dose-only effect, or another doubt; inactive means no such curve, though single readings can be large; an effect the other way counts as inactive or inconclusive. On the % scale 0 is the no-effect control and ±100 the full control effect.

SMILES	HCV inh	Giardia FBPA inh	Vaccinia mCherry	Vaccinia Venus	HCMV antiviral	FMDV inh
CC(=O)C1=CCC(c2ccc(Cl)cc2)N(S(=O)(=O)c2ccccc2)C1 (stereo not given)	/	/	10%	-14%	-32	?
COc1ccc(Cl)cc1C(=O)NNC(=O)CNC(=O)c1ccco1	5%	/	/	/	-99*	-8%
CC(C)c1ccc(C2NC(=O)c3ccccc3O2)cc1 (stereo not given)	7%	6%	i	-10%	-36	35%
COc1cccc(-c2nc(CS(=O)(=O)CC(=O)Nc3ccccc3Cl)c(C)o2)c1	13µM*	-13%	0%	-23%	-24	-20%
COc1ccc(/C=N/Nc2ccccn2)cc1OC	-12%	-1%	-28%	-21%	113	13%
Cc1c(-c2ccccc2)oc2c(C(=O)N3CCN(c4ccc([N+](=O)[O-])cc4)CC3)cccc2c1=O	-27%	-2%	-28%	?	-61*	-25%
COc1ccc(N2CCN(c3cc(C)c4ccc(C)cc4n3)CC2)cc1	-15%	0%	0%	-14%	-64*	?
Nc1nc(N)c2cc(Sc3cccc(C(F)(F)F)c3)ccc2n1	/	/	7.1µM*	5µM*	-70*	?
Cc1ccccc1C1C2=C(Nc3[nH]n(-c4ccccc4)c(=O)c31)c1ccccc1C2=O (stereo not given)	1%	-15%	/	/	/	/
O=C(C1CCN(S(=O)(=O)N2CCOCC2)CC1)N1CCN(c2ccc(F)cc2)CC1	?	2%	-12%	-8%	-74*	-2%
CN(C)C(=O)c1ccc(SC(=S)NCc2ccccc2)cc1	/	/	-6%	-27%	-26	35µM*
Nn1c(SCC(=O)NC(=O)Nc2ccc3c(c2)OCCO3)nnc1C1CC1	6%	2%	-14%	-9%	15	15%
COc1ccc(Cl)cc1NC(=O)CN(C)C(=O)C1CC(=O)N(Cc2ccc(C)cc2)C1 (stereo not given)	32µM*	/	-7%	-5%	-4	-8%
CC1CN=C(c2cc(Cl)c(N)c(Cl)c2)c2c3ccccc3[n+]([O-])n21 (stereo not given)	/	/	/	/	55	/
O=C(c1ccc2c(c1)OCO2)N(c1ccc(Br)cc1)C1C=CS(=O)(=O)C1 (stereo not given)	8%	1%	-14%	-13%	-60*	-19%
O=[N+]([O-])c1ccc(O)c(C2=NNC(c3ccccc3F)C2)c1 (stereo not given)	?	8%	?	11µM*	0	?
CCOc1ccc(C(=O)Nc2cc(C)ccn2)cc1	-11%	-1%	-7%	1%	-65*	-88%
CC(=NCC1CCCO1)C1=C(O)CC(C)(C)CC1=O (stereo not given)	3%	1%	-12%	7%	-62*	-24%
CCC(C(=O)OCC(=O)N1CCN(S(=O)(=O)c2ccc(C)cc2C)CC1)c1ccccc1 (stereo not given)	0%	/	-21%	-16%	?	-22%
COc1ccc(OC)c(NC(=O)c2ccc3c(c2)c(C)c(C)n3Cc2ccc(F)cc2)c1	/	/	-18%	-6%	0	-1%
CSCCC(NC(=O)C1CCCCC1)C(=O)Nc1ccc(F)c(Cl)c1 (stereo not given)	/	/	-15%	-14%	-2	15%
COc1ccc(OC)c(-c2c3cc(O)c(=O)cc-3oc3cc(O)c(O)cc23)c1	-12%	?	i	i	/	-26%
COc1ccc(N2CCN(C(=O)CSc3nnc(-c4cc5ccccc5cc4O)n3C)CC2)cc1	?	-1%	/	/	-67*	25µM*
COc1ccc(CN2CCC(=O)N([C@H](CO)CC(C)C)CC2)cc1OC	-9%	6%	-1%	-6%	-68*	-9%
CCOC(=O)c1ccc(N2C(=O)c3n[nH]c(-c4cccs4)c3C2c2ccc(O)c(OC)c2)cc1 (stereo not given)	/	/	-12%	-13%	-74*	-28%
SMILES	HCV inh	Giardia FBPA inh	Vaccinia mCherry	Vaccinia Venus	HCMV antiviral	FMDV inh
CCC(=O)N1CC2(C1)CN(C(=O)c1ccccn1)[C@H](CO)c1c2c2ccc(OC)cc2n1C	/	/	/	/	21	/
CC(=O)c1cccc(NC(=O)c2ccc3c(c2)c(C)c(C)n3Cc2ccc(Cl)cc2)c1	/	/	-30%	-13%	?	-12%
CN(C)c1ccc(C(=O)Nc2nc3c(s2)CCCC3)cc1	11µM*	-19%	?	-23%	-67*	-64%
COc1ccc(C2=NN(C)C(=NCc3ccccc3)SC2)cc1	7.9µM*	1%	/	/	-13	19%
CS(=O)(=O)N1CCN(c2ccccc2NC(=O)Nc2cccc(Cl)c2)CC1	-7%	-4%	/	/	?	7%
CCCC(=O)OCCNc1cc(SCCC(=O)OC)c2nonc2c1[N+](=O)[O-]	28%	-26%	0%	-9%	12	-14%
COc1ccc(NC(=O)CSc2nc3ccccc3c(=O)n2CCCN2CCC(C)CC2)c(OC)c1	?	5%	-5%	-12%	-6	-20%
O=C(Cn1ncc(Cl)c(Cl)c1=O)c1ccc(Cl)cc1	2.8µM*	4%	-13%	4%	-98*	35µM*
CN(C(=O)COc1ccccc1C(=O)NCCOc1ccccc1)c1ccccc1	8.9µM*	12%	?	11µM*	-93*	8.9µM*
Cc1c(C(=O)N2CC3CCC2C3)sc2ncnc(NCCc3ccccn3)c12 (stereo not given)	/	/	-13%	-8%	/	-9%
Cc1ccc(Cl)cc1NC(=O)c1sc2nc(-c3ccccc3)cn2c1C	/	/	7%	-3%	-63*	-10%
CCc1ccc(-c2csc(NC(=O)C3CC(=O)N(c4ccc5c(c4)OCCO5)C3)n2)cc1 (stereo not given)	11µM*	-8%	-28%	?	-84*	?
CCC[C@H]1[C@@H](NS(=O)(=O)c2ccc(C(F)(F)F)cc2)CC[C@@]23CCCN2C(=O)CCC[C@@H]13	/	/	/	/	-13	/
CCc1ccc(/C=N/NC(=O)c2cc(-c3ccncc3)nc3ccccc23)s1	?	2%	?	-17%	-66*	-16%
CN1CCN(c2ccc(NC(=O)CSc3nnnn3-c3ccccc3F)cc2)CC1	-5%	20%	-24%	-14%	-15	14%
Cc1nc(SCC(=O)NCC2CCCO2)[nH]c(=O)c1C (stereo not given)	9%	/	-19%	-17%	-4	22%
Cc1ccc(S(=O)(=O)Nc2ccc(N(C)C)cc2)cc1	-4%	-19%	-23%	-13%	-24	7%
CC1CCN(S(=O)(=O)c2ccc(NC(=O)c3ccncc3)cc2)CC1	11µM*	/	-29%	-23%	-64*	?
N#Cc1ccccc1CN1C(=O)c2ccccc2Sc2ccc(C(=O)OCc3ccco3)cc21	/	/	-15%	-12%	-10	11%
CN(c1ccc(OCC(=O)OCC(=O)Nc2ccc(F)cc2)cc1)S(=O)(=O)c1ccc(Cl)cc1	45%	-1%	-14%	-5%	15	2%
S=c1sc2c(Cl)ncnc2n1-c1ccccc1	4µM*	3%	/	/	24	?
Cc1cccc(C(=O)N2CCN(c3ccccn3)CC2)c1	23%	-1%	i	-4%	-8	-12%
O=C(CN(c1ccc(Br)cc1)S(=O)(=O)c1ccc(Cl)c([N+](=O)[O-])c1)NCCc1ccccc1	?	7%	-6%	-4%	-21	-24%
